Laboratory results taken from PubChem BioAssay (NCATS).
Values without a mark were called inactive. Records with an inconclusive call do not appear. Where a call stands in place of a potency, no number is given. Calls of active or inactive are those of the source. Unless noted, calls follow the shape of the dose curve; as a rule, active = well fitted curve in the direction sought with a large enough effect; inconclusive = small, poorly fitted or top-dose-only effect, or another doubt; inactive = no such curve, though single readings can be large; an effect the other way counts as inactive or inconclusive.

Tests used:
[1] = P-glycoprotein substrates identified in KB-3-1 adenocarcinoma cell line, qHTS therapeutic library screen (AID 1346986); also: nearly all actives have a fitted effect of over 60% in size
In short: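 Viability by CellTiter-Glo after 72 h compound exposure at 37 degree C, 5% CO2. Cytotoxic call: curve class -1.1 to -2.4, maximum response >50%, AC50 < 10 uM, compared across KB-3-1 and P-gp-overexpressing KB-8-5-11.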

[2] = P-glycoprotein substrates identified in KB-8-5-11 adenocarcinoma cell line, qHTS therapeutic library screen (AID 1346987); also: nearly all actives have a fitted effect of over 65% in size; as to activity change, negative = cytotoxicity: series mostly up to about 44 µM
In short: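 Human cervical adenocarcinoma KB-8-5-11 cells, selected in colchicine to over-express P-gp and assayed without it, were exposed for 72 h to titrated compounds. An ATP-based luminescent viability signal gave AC50.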

[3] = qHTS assay for small molecule agonists of the antioxidant response element (ARE) signaling pathway (AID 651741; active = well fitted activation curve with a large enough effect in the signal ratio; the % refers to the signal ratio)
In short: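 HepG2 ARE-bla reporter cells, 2,000/well; 5 h settle at 37 C/5% CO2; compound pin transfer (23 nL, DMSO); 16 h at 37 C; LiveBLAzer B/G FRET substrate, 2 h RT; fluorescence intensity read.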

[4] = qHTS assay for small molecule activators of the p53 signaling pathway (AID 651743; active = well fitted activation curve with a large enough effect in the signal ratio, not every such curve was filed as active; the % refers to the signal ratio; also: series mostly up to about 92 µM); conditions: HCT-116 p53RE-bla, beta-lactamase FRET ratio, 16 h; active compounds read high
In short: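 Reporter: beta-lactamase driven by p53 response elements, stably integrated in HCT-116 cells. Cells seeded at 4,000/well, 5 h preincubation, compound (DMSO) 16 h at 37 C; B/G FRET substrate 2 h RT; fluorescence intensity read.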

[5] = qHTS assay for small molecule activators of the nuclear factor-kappa B (NF-kB) signaling pathway (AID 651749; active = well fitted activation curve with a large enough effect in the signal ratio; the % refers to the signal ratio; also: series mostly up to about 77 µM); conditions: NF-kB-bla ME-180 cells, beta-lactamase FRET ratio, 16 h; active compounds read high
In short: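 NF-kB-bla ME-180 cells, 2,000/well; 23 nL compound or DMSO pinned; 16 hr, 37C/5% CO2; beta-lactamase FRET read-out.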

[6] = qHTS assay for small molecule disruptors of the mitochondrial membrane potential - 1 hr assay (AID 651754; calls by dose curve; also: nearly all actives have a fitted effect of over 35% in size)
In short: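 In this qHTS format, a 1 hr compound treatment of HepG2 cells precedes Mito-MPS staining, and membrane potential is judged from aggregate (red) against monomer (green) fluorescence intensity.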

[7] = qHTS assay for small molecule disruptors of the mitochondrial membrane potential - 5 hr assay (AID 651755; calls by dose curve; also: nearly all actives have a fitted effect of over 40% in size)
In short: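 Read-out: ratiometric Mito-MPS fluorescence, green monomer (ex 490/em 535) vs red mitochondrial aggregate (ex 540/em 590). HepG2 cells treated 5 hr at 37C before 30 min dye loading.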

[8] = qHTS assay to identify small molecules that stimulate interleukin-8 (IL-8) secretion (AID 651758; active = well fitted activation curve with a large enough effect in the signal ratio; the % refers to the signal ratio)
In short: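 Compounds are added to THP-1 cells (2000 per well) and left 16 hrs at 37 C. A labeled anti-IL-8 antibody pair is then added, and IL-8 secretion is measured by time-resolved FRET after 1-3 hrs at room temperature.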

[9] = molecular target: Peroxisome proliferator-activated receptor alpha (Homo sapiens) (UniProt Q07869); assay: qHTS assay for small molecule agonists of the peroxisome proliferator-activated receptor alpha (PPARalpha) signaling pathway (AID 651778); conditions: PathHunter PPARalpha complementation, chemiluminescence, 6 h; active compounds read high
Chain of Peroxisome proliferator-activated receptor alpha (Homo sapiens) (Q07869 whole entry, looked up, the tested form may be a part): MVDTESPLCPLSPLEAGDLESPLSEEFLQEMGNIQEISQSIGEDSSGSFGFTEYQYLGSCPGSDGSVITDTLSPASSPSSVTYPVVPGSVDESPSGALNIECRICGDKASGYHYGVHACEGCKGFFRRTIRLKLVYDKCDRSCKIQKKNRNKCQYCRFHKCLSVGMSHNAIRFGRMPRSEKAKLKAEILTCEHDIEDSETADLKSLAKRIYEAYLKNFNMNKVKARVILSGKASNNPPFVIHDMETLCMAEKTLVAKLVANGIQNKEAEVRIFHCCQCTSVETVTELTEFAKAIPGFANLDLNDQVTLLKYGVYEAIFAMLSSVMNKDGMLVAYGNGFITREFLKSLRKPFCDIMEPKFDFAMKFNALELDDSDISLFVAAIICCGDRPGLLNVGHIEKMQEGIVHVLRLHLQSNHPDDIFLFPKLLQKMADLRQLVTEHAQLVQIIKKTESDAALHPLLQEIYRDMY
In short: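 Enzyme-fragment complementation assay in which ligand-bound PPARalpha translocates and forms an active enzyme that generates chemiluminescence. Cells were plated overnight, exposed to compound for 6 hr at 37 C, and then given detection reagent for 60 min at room temperature.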

[10] = molecular target: Nuclear receptor ROR-gamma (Homo sapiens) (UniProt P51449); assay: qHTS assay for small molecule antagonists of the retinoid-related orphan receptor gamma (ROR-gamma) signaling pathway (AID 651802);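 also: CHO cells with doxycycline-induced ROR-gamma expression; luciferase reporter luminescence driven by ROR response element; series mostly up to about 92 µM; nearly all actives have a fitted effect of over 60% in size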
Chain of Nuclear receptor ROR-gamma (Homo sapiens) (P51449 whole entry, looked up): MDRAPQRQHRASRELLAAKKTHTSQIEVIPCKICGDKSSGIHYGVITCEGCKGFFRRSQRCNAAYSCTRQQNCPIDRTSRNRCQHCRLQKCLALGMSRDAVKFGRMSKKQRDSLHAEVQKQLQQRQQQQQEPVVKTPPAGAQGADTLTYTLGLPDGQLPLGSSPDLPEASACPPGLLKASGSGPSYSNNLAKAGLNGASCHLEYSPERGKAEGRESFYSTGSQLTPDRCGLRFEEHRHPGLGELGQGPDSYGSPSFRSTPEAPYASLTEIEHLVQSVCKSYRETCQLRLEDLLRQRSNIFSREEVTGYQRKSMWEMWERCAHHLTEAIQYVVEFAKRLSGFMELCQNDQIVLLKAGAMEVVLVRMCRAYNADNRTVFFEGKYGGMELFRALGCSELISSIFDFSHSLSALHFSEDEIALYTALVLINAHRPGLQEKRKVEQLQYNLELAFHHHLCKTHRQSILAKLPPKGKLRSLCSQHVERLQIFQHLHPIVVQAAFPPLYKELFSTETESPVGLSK
In short: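 Doxycycline-induced reporter activity in engineered CHO cells (TET-inducible ROR, RORE-LUC) was measured by luminescence after 16hr compound exposure at 37C.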

[11] = qHTS assay for small molecule agonists of the antioxidant response element (ARE) signaling pathway measured by Nrf2-dependant transcriptional activity (AID 720636; active = well fitted curve in the direction sought with a large enough effect in the repeat runs; an effect the other way counts as inactive or inconclusive)
In short: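 ARE-luc HepG2 cells carrying an Nrf2-responsive luciferase reporter, in medium with 1% dialyzed FBS, exposed to compound for 16 hr at 37 C, 5% CO2. Luminescence read 30 min after ONE-Glo addition.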

[12] = qHTS assay for small molecule antagonists of the retinoid-related orphan receptor gamma (ROR-gamma) signaling pathway - cell viability counter screen (AID 720652; active = well fitted curve in the direction sought with a large enough effect in the repeat runs; an effect the other way counts as inactive or inconclusive;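 also: CHO reporter cells with doxycycline-induced ROR-gamma expression; series mostly up to about 92 µM; compound exposure lasted 16 hr before ATP read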)
In short: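 ATP-based viability readout in the ROR-gamma reporter CHO cells after 16 hr compound exposure under doxycycline induction.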

[13] = qHTS assay for small molecule agonists of the antioxidant response element (ARE) signaling pathway measured by Nrf2-dependant transcriptional activity - cell viability counter screen (AID 720653; active = well fitted curve in the direction sought with a large enough effect in the repeat runs; an effect the other way counts as inactive or inconclusive); conditions: ARE-bla HepG2 viability, CellTiter-Glo ATP luminescence, 16 h; active compounds read low
In short: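 ARE-bla HepG2 cells treated with compounds for 16 h at 37C; this counter screen measures viability as intracellular ATP by CellTiter-Glo luminescence after 30 min at room temperature.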

[14] = qHTS assay for cell viability of HEK293 cells (AID 743288); conditions: ATP luminescence (CellTiter-Glo), 18 h, active compounds read low; also: nearly all actives have a fitted effect of over 50% in size
In short: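 Steps: plate 2,000 parental HEK293 cells per well; incubate ≥5 h, 37 C; add compounds in DMSO; incubate 18 h, 37 C; add CellTiter-Glo; wait 30 min at room temperature; read luminescence.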

[15] = qHTS assay for cell viability of the p53RE-bla HCT-116 cell line (AID 743292); also: nearly all actives have a fitted effect of over 55% in size
In short: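 CellSensor p53RE-bla HCT-116 cells (4,000/well) pre-incubated 5 h at 37 C, then exposed to compounds in DMSO for 16 h at 37 C. Viability read as ATP content by CellTiter-Glo luminescence after 30 min at room temperature.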

Furin (Homo sapiens) = Furin (Homo sapiens) (UniProt P09958); assay: Furin counterscreen qHTS for Zika virus inhibitors (AID 1347149); also: potency is read from the fitted curve at half-maximal effect; nearly all actives have a fitted effect of over 70% in size
Chain of Furin (Homo sapiens) (P09958 whole entry, looked up): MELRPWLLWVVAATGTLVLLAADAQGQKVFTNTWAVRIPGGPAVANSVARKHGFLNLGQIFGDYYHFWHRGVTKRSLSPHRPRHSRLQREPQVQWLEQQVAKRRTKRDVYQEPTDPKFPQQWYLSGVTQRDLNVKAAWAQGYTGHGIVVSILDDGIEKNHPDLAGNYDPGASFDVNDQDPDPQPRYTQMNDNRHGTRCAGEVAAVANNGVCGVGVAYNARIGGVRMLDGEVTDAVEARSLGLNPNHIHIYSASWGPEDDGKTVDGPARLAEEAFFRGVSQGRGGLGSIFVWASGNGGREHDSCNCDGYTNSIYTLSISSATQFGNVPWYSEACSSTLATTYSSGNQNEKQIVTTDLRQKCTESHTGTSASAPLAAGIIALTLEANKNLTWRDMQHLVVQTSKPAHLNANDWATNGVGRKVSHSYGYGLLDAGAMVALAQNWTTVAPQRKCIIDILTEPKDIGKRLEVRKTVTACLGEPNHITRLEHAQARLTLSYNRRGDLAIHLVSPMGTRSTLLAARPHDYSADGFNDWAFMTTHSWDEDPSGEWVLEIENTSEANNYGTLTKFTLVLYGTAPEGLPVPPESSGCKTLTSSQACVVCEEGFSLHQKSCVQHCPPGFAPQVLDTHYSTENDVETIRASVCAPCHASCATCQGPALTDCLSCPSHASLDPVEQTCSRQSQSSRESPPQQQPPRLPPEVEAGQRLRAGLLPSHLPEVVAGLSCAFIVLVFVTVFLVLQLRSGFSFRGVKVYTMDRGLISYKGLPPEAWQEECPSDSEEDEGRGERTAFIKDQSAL
In short: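 Counterscreen measures cleavage of 2 microM BOC-RVRR-AMC, below its ~15 microM Km, by 5 nM full-length human furin at pH 7.0 after a 15-min compound preincubation. Inhibition derives from the 15-min fluorescence increase at 37C.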

In the case of COc1cccc(CN(C(=O)CC(C)(C)C)C2CC(C(=O)N3CCNCC3)N(Cc3ccc4c(c3)OCO4)C2)c1 (stereo not given), the Potency [1] is reported as “inactive” and the Potency [2] is reported as “inactive”.

For CC[C@H](C)[C@H](NC(=O)[C@H](Cc1ccc(O)cc1)NC(=O)[C@@H](N)C(C)C)C(=O)N[C@@H](Cc1cnc[nH]1)C(=O)N1CCC[C@H]1C(=O)N[C@@H](Cc1ccccc1)C(=O)O, the activity change, negative = cytotoxicity [2] was 1.21% [at 5.11 µM].

In the case of COc1cc(C)c(C(=O)O[C@@H]2[C@H](O)[C@@H](CO)O[C@H]2n2ccc(=O)[nH]c2=O)c(OC)c1, the Potency [1] is reported as “inactive” and the Potency [2] is reported as “inactive”.

In the case of CC1(C)CC[C@]2(C(=O)O)CC[C@]3(C)C(=CCC4[C@@]5(C)C(=O)C[C@H](O)[C@@](C)(CO)C5CC[C@]43C)[C@@H]2C1 (stereo not given in full), the Potency [2] is reported as “inactive”.

In the case of C[C@]1(O)CC[C@@H]2C(C(=O)O)=CO[C@@H](O[C@@H]3O[C@H](CO)[C@@H](O)[C@H](O)[C@H]3O)[C@@H]21, the Potency [2] is reported as “inactive”.

In the case of Cc1sc(C)c(C(=O)NC2(c3ccc(C(=O)O)cc3)CC2)c1Cc1ccc(C(F)(F)F)cc1, the Potency [2] is reported as “inactive”.

With C=C1CC[C@@H]2[C@](C)(CO)[C@H](O[C@@H]3O[C@H](CO)[C@@H](O)[C@H](O)[C@H]3O)CC[C@@]2(C)[C@@H]1C/C=C1/C(=O)OC[C@H]1O the Potency [2] was “inactive”.

For COc1ccc(CCC(=O)c2c(O)cc(O[C@@H]3O[C@H](CO)[C@@H](O)[C@H](O)[C@H]3O[C@@H]3O[C@@H](C)[C@H](O)[C@@H](O)[C@H]3O)cc2O)cc1O, the outcome [3] was “inactive”, the activation [4] was -3.41% and the activation [5] was -2.14%. For the same molecule, the outcome [6] was “inactive”, the outcome [7] was “inactive” and the outcome [8] was “inactive”. The max response [9] was 0.724%, the outcome [10] was “inactive” and the outcome [11] was “inactive”. The outcome [12] was “inactive”, the max response [13] was -0.966% and the max response [14] was -4.69%. For the same molecule, the outcome [15] was “inactive”, the Potency [1] was “inactive” and the Potency [2] was “inactive”.

With C=C1C(=O)OC[C@H]2C(C(=O)O)=CC3CC(C)(C)C[C@@]132 (stereo not given in full) the Potency [1] was “inactive” and the Potency [2] was “inactive”.

With COc1cc2c(cc1O)CC(O)(CO)C(CO)C2c1ccc(OC2OC(CO)C(O)C(O)C2O)c(OC)c1 (stereo not given) the Potency [1] was “inactive” and the Potency [2] was “inactive”.

With O=C(O)c1ccnc2cc(-c3nc4ccccc4n3CCN3CCCCC3)sc12 the Potency [2] was “inactive”.

For O=C(Nc1ccccc1)Nc1ccc(-c2ccc(C(=O)C3CCCC3C(=O)O)cc2)cc1 (stereo not given), the Potency [1] was “inactive”, the Potency [2] was “inactive” and the Potency (Furin (Homo sapiens)) was 55.5 µM (active).

With CCOc1ncc(S(=O)(=O)N2CCN(CC)CC2)cc1-c1nc2c(CC)n(CCOC)nc2c(=O)[nH]1 the Potency [1] was “inactive” and the Potency [2] was “inactive”.

In the case of COC(=O)C(CC1(O)c2ccccc2N2C(=O)C(C)(C)N(O)C21)n1cnc2ccccc2c1=O (stereo not given), the Potency [2] is reported as “inactive”.

With Fc1cccc(CN(C2=NCCN2)c2c(Cl)cccc2Cl)c1 the Potency [2] was “inactive”.

For OC[C@@]1(O)CO[C@H](OC[C@H]2O[C@@H](OC(CCCCc3ccc(O)cc3)CCc3ccc(O)cc3)[C@H](O)[C@@H](O)[C@@H]2O)[C@@H]1O (stereo not given in full), the Potency [2] was “inactive”.

With CC(C)C1CCC(CO)=CC1/C=C(\CO)C(=O)OCC1(O)CCC(C(C)C)C2C=C(C(=O)O)COC(=O)C21 (stereo not given) the Potency [1] was “inactive” and the Potency [2] was “inactive”.

For C[C@@H]1O[C@@H](O[C@H]2[C@@H]3C=CO[C@@H](O[C@@H]4O[C@H](CO)[C@@H](O)[C@H](O)[C@H]4O)[C@@H]3[C@@]3(CO)O[C@@H]23)[C@H](O)[C@H](OC(=O)/C=C/c2ccc(O)c(O)c2)[C@H]1O, the Potency [2] was “inactive”.

For O=C(O)CCc1ccc(NCc2cccc3c2CCCN3CCOc2ccccc2)cc1F, the Potency [2] was “inactive”.

In the case of CC1(C)CC=C(c2cnc3ccccc3c2)c2cc(C(=O)Nc3ccc(C(=O)O)cc3)ccc21, the Potency [1] is reported as “inactive”, the Potency [2] is reported as “inactive” and the Potency (Furin (Homo sapiens)) is reported as 44.1 µM (active).

C[C@@H]1O[C@@H](O[C@H]2[C@H](OC(=O)[C@]34CCC(C)(C)C[C@H]3C3=CCC5[C@@]6(C)CC[C@H](O[C@@H]7O[C@H](CO[C@@H]8OC[C@H](O)[C@H](O)[C@H]8O[C@@H]8OC[C@@H](O)[C@H](O)[C@H]8O)[C@@H](O)[C@H](O)[C@H]7O)C(C)(C)C6CC[C@@]5(C)[C@]3(C)C[C@H]4O)O[C@H](CO)[C@@H](O)[C@@H]2O)[C@H](O[C@@H]2O[C@H](CO)[C@@H](O)[C@H](O)[C@H]2O)[C@H](O)[C@H]1O[C@@H]1OC[C@@H](O)[C@H](O[C@@H]2OC[C@@H](O)[C@H](O)[C@H]2O)[C@H]1O (stereo not given in full) gave an activity change, negative = cytotoxicity [2] of 9.58% [at 5.11 µM].
